The text below walks through data of PubChem BioAssay.

In test [1] the test system is Wnt5a (protein binding on small-molecule microarray). As to the kind of experiment: small molecules binding Wnt5a protein – biophysical, small-molecule microarray, 635/667 nm fluorescence, primary screen (AID 1142).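 Also: fluorescence read at 667 nm with signal to noise per printed feature.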 As to conditions: 635 nm fluorescence, higher = more signal.
A short description of test [2]: ATP-based viability of Huh7 replicon cells – cell-based, CellTiter-Glo luminescence, basal, 48 h, cytotoxicity control for HCV replication inhibitor project, primary screen (AID 1143).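 Also: Huh7 hepatoma cells carrying a hepatitis C replication reporter with no stimulus; test concentration not given here.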 As to conditions: higher = more signal, called active from +8 up or from −8 down. On the technique in general: In antiviral work, replicon cells carry a viral genome segment that copies itself.

Test [3] can be described thus: Pseudomonas biofilm growth suppression – PAO1 strain, BacTiter-Glo luminescence, LB-PBS, primary screen (AID 1144). As to conditions: P. aeruginosa PAO1 biofilm, 12 h, higher = more signal.
Test [4] can be described thus: basal CRE-LacZ reporter activity in PC12 – cell-based, unstimulated, primary screen (AID 1145). As to conditions: no forskolin, luminescence, 4.5 h, higher = more signal, called active from +8 up or from −8 down.
A short description of test [5]: forskolin-driven CRE-LacZ activity in PC12 – cell-based, CRE-LacZ reporter, forskolin-stimulated, primary screen (AID 1146).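 Also: PC12 cells with 6xCRE LacZ reporter stimulated by forskolin 10 µM; beta-galactosidase reporter signal reflecting CREB driven transcription.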 The conditions noted are these: luminescence, 4.5 h, higher = more signal, called active from +8 up or from −8 down.
Test [6] addresses Streptavidin (Streptomyces avidinii) (UniProt P22629). Put plainly: compounds binding control protein streptavidin – biophysical, small-molecule microarray, 635/667 nm fluorescence, artefact control for SMM compound annotation, primary screen (AID 1147).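 Also: signal reflects streptavidin binding to arrayed compounds as a control protein.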 The conditions noted are these: higher = more signal.
Test [7] is described as follows: probe aInhba binding on compound microarray – biochemical, small-molecule microarray, 635/667 nm fluorescence, primary screen (AID 1148).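 Also: score merges 667nm spot fluorescence with signal-to-noise for antibody binding to printed compounds.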 As to conditions: higher = more signal.
The target of test [8] is Torsin-1A (Homo sapiens) (UniProt O14656). As to the kind of experiment: TOR1A wild-type binding on microarray – cell lysate, small-molecule microarray, lysate, 635/667 nm, primary screen (AID 1149). The conditions noted are these: COS7 hTOR1A-WT lysate, 635 nm fluorescence, higher = more signal.
Test [9] has the same target. Put plainly: torsin A mutant lysate binding on microarrays – cell lysate, small-molecule microarray, COS7 lysate, 635/667 nm fluorescence, primary screen (AID 1150).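 Also: score pools 667 nm emission and signal to noise measuring lysate protein binding.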 As to conditions: COS7 hTOR1A mutant lysate, 635 nm fluorescence, higher = more signal.
In test [10] the test system is Sonic hedgehog protein (Shh). As to the kind of experiment: Sonic hedgehog microarray binding compounds – biochemical, small-molecule microarray, 635/667 nm fluorescence, primary screen (AID 1151).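 Also: Shh protein binding to compounds spotted on small-molecule microarray slides; score combines spot fluorescence intensity with signal-to-noise across triplicate slides.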 As to conditions: 635 nm fluorescence, higher = more signal.
Test [11] can be described thus: optical density shifts of acrAB sulA E. coli – strain DRC41, OD650, 48 h, E. coli filamentation inducer project, primary screen (AID 1152).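 Also: E. coli MC1000 strain DRC41 lacking acrAB efflux pump and sulA.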 The conditions noted are these: higher = more signal, called active from +8 up or from −8 down.
The nature of test [12]: probe aLefty1 binding on compound microarray – biochemical, small-molecule microarray, 635/667 nm fluorescence, primary screen (AID 1153).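 Also: score merges spot fluorescence with signal-to-noise ratio from the scanned slide images.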 As to conditions: higher = more signal.
Test [13] can be described thus: plasmodial surface anion channel blockers, osmotic lysis – cell-based, P. falciparum Indochina, OD700, 1 h, primary screen (AID 1154). As to conditions: P. falciparum Indochina infected RBC osmotic lysis, higher = more signal, called active from +8 up or from −8 down.
Test [14] is described as follows: plasmodial surface anion channel blockers, osmotic lysis – cell-based, P. falciparum Indochina, OD700, 2 h, primary screen (AID 1155).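 Also: lysis reports solute entry through the parasite surface anion channel PSAC.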 The conditions noted are these: P. falciparum Indochina infected erythrocytes, higher = more signal, called active from +8 up or from −8 down.
Test [15] in a line: changes in parasitized red cell lysis, either direction – P. falciparum Indochina, OD700, 3 h, PSAC antagonist project, primary screen (AID 1156). The conditions noted are these: P. falciparum-infected erythrocytes, osmotic lysis, higher = more signal, called active from +8 up or from −8 down.
A short description of test [16]: plasmodial surface anion channel blockers, osmotic lysis – cell-based, P. falciparum Indochina, OD700, 18 h, primary screen (AID 1157). The conditions noted are these: P. falciparum Indochina infected erythrocytes, osmotic lysis OD700, 18 h; higher = more signal, called active from +8 up or from −8 down.
A short description of test [17]: S6 kinase pathway phospho-S6 level changes – cell-based, A549, cytoblot, luminescence, serum-stimulated, primary screen (AID 1158).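 Also: serum-stimulated A549 lung adenocarcinoma cells; signal is phosphorylated S6 detected by cytoblot immunostaining with HRP secondary.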 As to conditions: 5 h, higher = more signal.
Test [18] addresses NADPH oxidase 2 (Homo sapiens) (UniProt P04839). Put plainly: compounds shifting NOX2 Amplex Red fluorescence – cell-based, HEK293-NOX2, PMA-stimulated, NOX inhibitor project, primary screen (AID 1159). Also: test concentration not given here. As to conditions: 45 min, higher = more signal, called active from +8 up or from −8 down.
Test [19] addresses NADPH oxidase 4 (Homo sapiens) (UniProt Q9NPH5). Put plainly: compounds shifting NOX4 Amplex Red fluorescence – cell-based, HEK293-NOX4, tetracycline-induced, NOX inhibitor project, primary screen (AID 1160). As to conditions: HEK293-NOX4, Amplex Red H2O2 fluorescence, 45 min; higher = more signal, called active from +8 up or from −8 down.
Test [20] has as its target NADPH oxidase 5 (Homo sapiens) (UniProt Q96PH1). As to the kind of experiment: compounds shifting NOX5 Amplex Red fluorescence – cell-based, HEK293-NOX5, NOX inhibitor project, primary screen (AID 1161). As to conditions: HEK293-NOX5, ionomycin, 45 min, higher = more signal.

Active and inactive are the calls of the source. Unless noted, no rule for the calls is given here.

Chain of NADPH oxidase 5 (Homo sapiens) (Q96PH1 whole entry, looked up): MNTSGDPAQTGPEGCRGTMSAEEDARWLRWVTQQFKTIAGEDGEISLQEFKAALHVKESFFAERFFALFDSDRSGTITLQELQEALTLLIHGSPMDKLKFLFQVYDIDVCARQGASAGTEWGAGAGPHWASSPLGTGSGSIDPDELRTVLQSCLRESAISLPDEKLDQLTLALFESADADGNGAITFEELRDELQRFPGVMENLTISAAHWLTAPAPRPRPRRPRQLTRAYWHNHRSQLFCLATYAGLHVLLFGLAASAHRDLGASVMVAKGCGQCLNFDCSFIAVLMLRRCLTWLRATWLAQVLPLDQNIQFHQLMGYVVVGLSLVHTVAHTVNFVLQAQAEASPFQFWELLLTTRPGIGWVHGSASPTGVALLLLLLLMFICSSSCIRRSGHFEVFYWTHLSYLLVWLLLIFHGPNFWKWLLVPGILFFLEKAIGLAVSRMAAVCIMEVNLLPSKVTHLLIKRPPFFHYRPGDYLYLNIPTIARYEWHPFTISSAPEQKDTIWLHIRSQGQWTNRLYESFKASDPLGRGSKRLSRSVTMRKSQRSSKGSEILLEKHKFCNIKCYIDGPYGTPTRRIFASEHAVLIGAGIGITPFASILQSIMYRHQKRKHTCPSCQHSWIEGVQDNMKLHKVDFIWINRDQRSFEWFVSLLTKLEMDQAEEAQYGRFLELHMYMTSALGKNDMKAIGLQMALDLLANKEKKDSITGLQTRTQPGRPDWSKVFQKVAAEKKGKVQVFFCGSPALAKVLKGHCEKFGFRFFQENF
Chain of Torsin-1A (Homo sapiens) (O14656 whole entry, looked up): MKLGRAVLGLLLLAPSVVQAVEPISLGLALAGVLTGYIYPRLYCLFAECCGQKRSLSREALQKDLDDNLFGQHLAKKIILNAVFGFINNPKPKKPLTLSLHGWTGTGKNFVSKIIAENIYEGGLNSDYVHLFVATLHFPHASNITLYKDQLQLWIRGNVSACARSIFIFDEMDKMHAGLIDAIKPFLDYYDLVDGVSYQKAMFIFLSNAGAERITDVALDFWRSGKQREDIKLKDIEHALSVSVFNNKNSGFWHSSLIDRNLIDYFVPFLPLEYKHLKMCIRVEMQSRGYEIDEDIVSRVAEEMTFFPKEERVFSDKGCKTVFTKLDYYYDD
Chain of Streptavidin (Streptomyces avidinii) (P22629 whole entry, looked up): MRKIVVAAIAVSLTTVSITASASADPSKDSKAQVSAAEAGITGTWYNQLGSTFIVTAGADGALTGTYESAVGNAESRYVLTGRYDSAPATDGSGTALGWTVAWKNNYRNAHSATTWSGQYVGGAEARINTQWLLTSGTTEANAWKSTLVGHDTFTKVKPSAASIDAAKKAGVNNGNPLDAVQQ
Chain of NADPH oxidase 2 (Homo sapiens) (P04839 whole entry, looked up): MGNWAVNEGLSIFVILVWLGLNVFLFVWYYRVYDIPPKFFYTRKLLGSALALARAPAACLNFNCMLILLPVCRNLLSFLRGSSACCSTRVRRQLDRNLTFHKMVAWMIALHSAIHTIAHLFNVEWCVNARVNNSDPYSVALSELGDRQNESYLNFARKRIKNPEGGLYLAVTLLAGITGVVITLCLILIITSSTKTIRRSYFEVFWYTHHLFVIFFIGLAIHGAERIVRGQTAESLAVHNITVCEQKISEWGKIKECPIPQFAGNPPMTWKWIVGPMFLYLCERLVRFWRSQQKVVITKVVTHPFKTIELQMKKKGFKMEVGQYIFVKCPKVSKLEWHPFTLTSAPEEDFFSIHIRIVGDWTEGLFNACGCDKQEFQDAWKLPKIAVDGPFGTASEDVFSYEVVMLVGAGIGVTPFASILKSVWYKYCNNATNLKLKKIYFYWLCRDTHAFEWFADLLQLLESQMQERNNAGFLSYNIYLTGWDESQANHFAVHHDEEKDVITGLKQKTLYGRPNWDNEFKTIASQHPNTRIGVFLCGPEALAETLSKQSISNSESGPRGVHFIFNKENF
Chain of NADPH oxidase 4 (Homo sapiens) (Q9NPH5 whole entry, looked up): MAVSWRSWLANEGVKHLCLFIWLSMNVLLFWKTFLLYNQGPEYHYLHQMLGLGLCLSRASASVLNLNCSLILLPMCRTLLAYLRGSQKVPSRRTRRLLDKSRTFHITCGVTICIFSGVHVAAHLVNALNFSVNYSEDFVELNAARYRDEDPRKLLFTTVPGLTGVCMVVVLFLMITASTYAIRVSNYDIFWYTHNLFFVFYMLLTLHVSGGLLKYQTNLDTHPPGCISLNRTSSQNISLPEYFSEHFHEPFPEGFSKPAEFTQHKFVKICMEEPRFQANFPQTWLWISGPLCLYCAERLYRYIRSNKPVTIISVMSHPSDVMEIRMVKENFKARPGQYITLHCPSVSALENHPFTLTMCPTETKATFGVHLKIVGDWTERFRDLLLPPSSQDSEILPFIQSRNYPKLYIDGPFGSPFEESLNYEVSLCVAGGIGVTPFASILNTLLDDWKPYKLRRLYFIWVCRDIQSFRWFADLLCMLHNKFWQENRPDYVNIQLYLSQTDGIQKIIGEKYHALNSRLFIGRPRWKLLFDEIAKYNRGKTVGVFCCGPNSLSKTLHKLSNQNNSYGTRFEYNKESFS

`C/C=C\[C@@H](NCc1ccccc1Br)[C@@H](O)Cc1ccccc1`: the composite z-score was -0.771 in [1]; -0.838 in test [6]; -0.153 in test [7]; 0.0908 in the test with Torsin-1A (Homo sapiens) [8]; -0.27 with Torsin-1A (Homo sapiens) [9]; -1.3 in [10]. Moreover, the composite z-score in test [12] worked out at 0.0927. Further, the z-score in [2] was -5.43 (inactive); in test [3], 0.541 (inactive); in [4], 0.857 (inactive); in [5] it was 0.567 (inactive); in [11] it was -1.43 (inactive); in test [13] it was -0.222 (inactive). Further, the z-score in test [14] was -1.35 (inactive); in [15] it was 0.0141 (inactive); in test [16] it was -2.52 (inactive); in test [17] it was 0.365; in [18], -0.239 (inactive); in test [19] it was -1.49 (inactive). In addition, in [20], the z-score is -2.69.

`CN(C)c1ccc(C(O)C2C=CC3C(=O)N(c4ccccc4)C(=O)C3N2Nc2ccccc2F)cc1` (stereo not given): the composite z-score in test [1] is 0.0698; in [6] it was 0.557; in [7] it was -0.125; with Torsin-1A (Homo sapiens) [8] it was 0.221; with Torsin-1A (Homo sapiens) [9], 0.15; in test [10], -0.378. Besides, the composite z-score in [12] is 0.284. The z-score in test [2] is -1.3 (inactive); in test [3], 0.136 (inactive); in test [4], 2.56 (inactive); in [5] it was 1.03 (inactive); in [11], -1.4 (inactive); in test [13], 4.37 (inactive). In addition, the z-score in test [14] was 1.2 (inactive); in test [15], 0.252 (inactive); in [16], 0.586 (inactive); in test [17], -0.288; in test [18], -2.5 (inactive); in test [19] it was -4.43 (inactive). For the same molecule, the z-score in test [20] was -3.99.

Regarding `COCCCNC(=O)[C@@]1(Sc2ccc(C)cc2)CC(=O)N(Cc2ccccc2)[C@@H]1c1ccc(CO)cc1I`, the composite z-score in test [1] was 0.129; in [6] it was -0.684; in test [7], 0.106; in the test with Torsin-1A (Homo sapiens) [8] it was 0.234; with Torsin-1A (Homo sapiens) [9], 0.0773; in test [10], -0.772. This molecule yielded a composite z-score in test [12] of 0.337. Also, the z-score in test [2] was -1.25 (inactive); in test [3], 0.501 (inactive); in test [4], -0.232 (inactive); in test [5], 1.48 (inactive); in test [11], 0.613 (inactive); in test [13], 4.55 (inactive). Besides, the z-score in [14] was 0.831 (inactive); in [15], 0.533 (inactive); in test [16], 0.377 (inactive); in test [17] it was 0.505; in test [18] it was 1.26 (inactive); in test [19], -0.666 (inactive). Besides, the z-score in test [20] worked out at 1.26.

For the molecule `COCCOC(=O)N1C(=O)[C@@]2(c3cc(C#Cc4ccc(OC)cc4)ccc31)[C@H](c1ccc(O)cc1)N1[C@H](c3ccccc3)[C@H](c3ccccc3)OC(=O)[C@H]1[C@@H]2C(N)=O`, the composite z-score in [1] is 0.586; in [6], 0.417; in test [7], -0.0947; in the test with Torsin-1A (Homo sapiens) [8], 0.187; in the test with Torsin-1A (Homo sapiens) [9], 0.825; in [10], 1.44. This molecule also had a composite z-score in test [12] of -0.303. Besides, the z-score in test [2] was -2.75 (inactive); in [3], -0.97 (inactive); in test [4], -0.752 (inactive); in test [5], -0.94 (inactive); in test [11], 0.0372 (inactive); in [13], 6.02 (inactive). For the same molecule, the z-score in test [14] was 1.5 (inactive); in test [15], -0.407 (inactive); in test [16], 0.954 (inactive); in [17], -0.0604; in test [18], 0.782 (inactive); in test [19], 0.689 (inactive). Besides, in test [20], the z-score is 0.305.
